An excerpt weighted towards active compounds, which were near 6.7% of everything screened.
T cruzi growth-1: T. cruzi intracellular proliferation inhibitors, primary screen, cell-based, beta-gal Tulahuen parasites, NIH3T3 host, luminescence. 77,000 compounds, 5.9% hits. T. cruzi beta-gal in NIH3T3, GalScreen luminescence, 90 h. inhibition, % at 8.34 µM. AID 624255, 2012;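 active = mean inhibition above about 93%, with at least 55% of replicates each passing it, limit read from the data, passing the limit was not always enough; inconclusive = only one of those two conditions holds; inactive = neither condition holds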
C diff HTS: C. difficile growth inhibitors, primary screen, HTS | Clostridium difficile clinical isolate growth, OD600, 24 h; active compounds read low | growth activity, negative = inhibition, % at 16 µg/mL (by protocol) | 86,000 compounds, 0.25% hits | AID 1259249, 2017;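 active = mean growth activity at or below -80% and every replicate also at or below -80%; inconclusive = mean at or below -80% but some replicate above -80%; inactive = mean growth activity above -80%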;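 also: 0% = DMSO wells and -100% = levofloxacin 16 µg/mL wells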
Pf Dd2 inh: P. falciparum Dd2 growth inhibitors, primary screen, SYBR Green fluorescence, single dose replicates; 72 h; active compounds read low; activity change, % at 10 µM; AID 1159554, 2015; 94,000 compounds, 2.3% hits; in the data active = activity change below about -80%; inconclusive = no clear call, values can overlap the other calls
T cruzi growth-2: T. cruzi intracellular proliferation inhibitors, confirmation, cell-based, NIH3T3 host, beta-gal parasite, luminescence, cherry-pick. 5,600 compounds, 72% hits. T. cruzi beta-gal in NIH3T3, GalScreen luminescence, 90 h. shares compounds with T cruzi growth-1. AID 651739, 2012. inhibition, % at 8.35 µM;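 active = mean replicate inhibition above about 95% and at least 55% of replicates individually reaching it, limit read from the data; inconclusive = only one of the two criteria is met; inactive = neither criterion is met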
T cruzi growth-3: inhibitors of intracellular T. cruzi replication, confirmation, NIH3T3 host cells, beta-gal parasites, cherry-pick, set 2; inhibition, % at 2.09 µM; AID 651740, 2012; shares compounds with T cruzi growth-1; 5,600 compounds, 21% hits; T. cruzi beta-gal in NIH3T3, GalScreen luminescence, 90 h;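 active = mean inhibition above about 95%, with at least 55% of replicates also reaching it, limit read from the data; inconclusive = meets just one of the two conditions; inactive = meets neither condition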;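 also: plate controls were neutral control median for no effect and positive control median for full effect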
3T3 cytotox: cytotoxicity in mouse NIH/3T3 fibroblasts, confirmation, cytotoxicity control for T. cruzi proliferation inhibitor project, cell-based, cherry-pick, single point; cytotoxicity (signal decrease), % at 8.35 µM; AID 651742, 2012; NIH/3T3 viability, CellTiter-Glo ATP luminescence, 90 h; shares compounds with T cruzi growth-1; 5,600 compounds, 14% hits;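 active = mean signal decrease across replicates above about 35% based on untreated-well scatter, with enough replicates individually passing, limit read from the data; inconclusive = no rule stated though some were filed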;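 also: 0% = median of neutral control wells and 100% = median of positive control wells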
NIH3T3 tox 2: NIH/3T3 fibroblast cytotoxicity, confirmation, cytotoxicity control, cell-based, cherry-pick, single point, set 2; shares compounds with T cruzi growth-1; NIH/3T3 viability, CellTiter-Glo ATP luminescence, 90 h; inhibition, % at 24.9 µM; 5,600 compounds, 56% hits;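 active = mean loss of cell viability signal at or above a set limit, and enough replicates individually reaching it; inconclusive = meets only the mean limit or only the replicate share; inactive = meets neither condition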;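 also: 0% = median of neutral control wells and 100% = median of positive control wells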
Starred values were filed as active, the others as inactive; ? = inconclusive; . = no result given.

SMILES | T cruzi growth-1 | C diff HTS | Pf Dd2 inh | T cruzi growth-2 | T cruzi growth-3 | 3T3 cytotox | NIH3T3 tox 2
C[C@H](CO)N1C[C@H](C)[C@H](CN(C)S(=O)(=O)c2ccccc2F)Oc2cc(C#Cc3ccccc3)ccc2S1(=O)=O | 125* | 17 | -59 | 110* | 79 | -1 | 0
O=C(C[C@H]1CC[C@@H]2[C@H](COC[C@@H](O)CN2S(=O)(=O)c2ccccc2Cl)O1)NCc1ccccc1Cl | 13 | . | -17 | . | . | . | .
C[C@@H]1CN([C@@H](C)CO)S(=O)(=O)c2ccc(Br)cc2O[C@@H]1CN(C)Cc1cccnc1 | 112* | 0 | 24 | 107* | 80 | 11 | 13
CN(C)CC#Cc1ccc([C@@H]2[C@H]3CN(C(=O)Nc4ccccc4F)CCCCN3[C@H]2CO)cc1 | 68 | 3 | 8 | . | . | . | .
Cc1ccc(S(=O)(=O)N(C)C[C@H]2OCCCC[C@H](C)Oc3ccc(NS(=O)(=O)c4cccs4)cc3C(=O)N([C@H](C)CO)C[C@@H]2C)cc1 | 68 | . | -45 | . | . | . | .
O=C(Nc1ccc(F)cc1)N[C@@H]1CC[C@H](CCNS(=O)(=O)c2ccccc2F)O[C@H]1CO | . | -3 | . | . | . | . | .
COc1cccc(S(=O)(=O)Nc2ccc3c(c2)OC[C@@H](C)N(Cc2ccccc2F)C[C@@H](C)[C@@H](OC)CN(C)C3=O)c1 | ? | . | 33 | . | . | . | .
COCC(=O)N(C)C[C@H]1Oc2cc(-c3ccccc3F)ccc2S(=O)(=O)N([C@@H](C)CO)C[C@H]1C | . | -5 | 4 | . | . | . | .
O=S(=O)(N[C@@H]1CC[C@@H](CCn2cc(-c3ccccn3)nn2)O[C@H]1CO)c1cccc(F)c1 | 24 | -3 | -12 | . | . | . | .
Cc1ccc(-c2cnc3c(c2)C(=O)N([C@H](C)CO)C[C@@H](C)[C@H](CN(C)C)O3)cc1 | 10 | -2 | 23 | . | . | . | .
CN1C(=O)c2cc(NC(=O)Cc3cccs3)ccc2OC[C@@H]2O[C@@H](CC(=O)N[C@@H]3CCN(Cc4ccccc4)C3)CC[C@@H]21 | 93 | -2 | . | . | . | . | .
Cc1ccc(-c2ccc3c(c2)O[C@@H](CN(C)Cc2ccncc2)[C@H](C)CN([C@H](C)CO)S3(=O)=O)cc1 | 123* | -27 | -84* | 88 | 100* | 98* | 106*
N#C[C@@H]1[C@H](c2ccc(C#CCC3CCCC3)cc2)[C@@H](CO)N1C(=O)CN1CCOCC1 | 101* | -4 | -19 | 106* | 69 | -7 | 82*
CCCC#Cc1ccc2c(c1)O[C@H](CN(C)Cc1ccccn1)[C@@H](C)CN([C@@H](C)CO)S2(=O)=O | ? | -8 | . | 99* | ? | 22 | 103*
C[C@@H]1CN([C@@H](C)CO)C(=O)c2cc(NC(=O)c3ccccc3)ccc2O[C@@H](C)CCCCO[C@H]1CN(C)S(=O)(=O)c1cn(C)cn1 | . | 15 | -1 | . | . | . | .
COCCNC(=O)C[C@H]1C[C@H]2c3cc(NC(=O)C4CCC4)ccc3O[C@H]2[C@H](CO)O1 | . | 2 | 13 | . | . | . | .
c1cncc(CN2C[C@@H]3N[C@H](C2)C3c2ccc(-c3cccnc3)cc2)c1 (stereo partly drawn) | . | -8 | -69 | . | . | . | .
O=C(C[C@@H]1CC[C@H]2[C@@H](COC[C@@H](O)CN2Cc2ccc(Oc3ccccc3)cc2)O1)N1CCOCC1 | -10 | . | 1 | . | . | . | .
N#C[C@@H]1[C@@H](c2ccc(C#CC3CC3)cc2)[C@H](CO)N1C(=O)c1cccc(F)c1 | 97* | 9 | -55 | 105* | 110* | 20 | 12
COc1ccc(CN(C)C[C@H]2Oc3ccc(NS(=O)(=O)c4ccc(C)cc4)cc3CC(=O)N([C@@H](C)CO)C[C@@H]2C)cc1 | 104* | -12 | -22 | 110* | 8 | 4 | 4
O=C(C[C@H]1CC[C@H]2[C@@H](COC[C@H](O)CN2Cc2cccc(F)c2)O1)NCc1cccc(F)c1 | 32 | . | -21 | . | . | . | .

Compound activity: PubChem BioAssay, Broad Institute
